G9a block: qHTS Assay for Inhibitors of Histone Lysine Methyltransferase G9a; Histone-lysine N-methyltransferase EHMT2 (Homo sapiens), Q96KQ7; G9a H3K9 monomethylation, AlphaScreen, 2 h; Potency, µM (top dose mostly 102 µM), without a hit: top-dose activity, negative = inhibition, most hits filed as inhibitors; 350,000 tested, 8.8% active; note: potency is the fitted concentration of half-maximal effect; % is set by controls: 0 for no effect and ±100 for the full control effect; nearly all actives have a fitted effect of over 75% in size
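Compounds were preincubated with 20 nM G9a for 15 min, after which biotinylated H3K9 peptide (500 nM) and SAM (20 uM) started a 2 h room-temperature reaction. Monomethylated product was quantified by antibody-based AlphaScreen chemiluminescence.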
L3MBTL1 inh: qHTS Assay for the Inhibitors of L3MBTL1; Potency, µM (series often up to 57.1 µM), without a hit: top-dose activity, negative = inhibition, actives largely listed as inhibitors; Lethal(3)malignant brain tumor-like protein 1 (Homo sapiens), Q9Y468; 230,000 tested, 0.66% active; AlphaScreen L3MBTL1–H3K9me1 peptide binding; note: potency is the fitted concentration of half-maximal effect; % is set by controls: 0 for no effect and ±100 for the full control effect; nearly all actives have a fitted effect of over 60% in size
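Displacement of a biotinylated histone H3(1-15) peptide monomethylated at Lys9 (75 nM) from L3MBTL1 (50 nM) was measured by AlphaScreen after a 30 min room-temperature compound incubation; cefsulodin titration served as intraplate control.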
PI5P4K alpha inh: qHTS for Inhibitors of phosphatidylinositol 5-phosphate 4-kinase (PI5P4K); max response, %; AID 652105, 2013; 330,000 tested, 1.2% active; PI5P4Kalpha enzyme, ADP-Glo luminescence, 60 min; hits give low values; active = max response of -50% or lower; inconclusive = between -30% and -50%; inactive = -30% or higher; note: value at the top dose of about 77 µM; % is set by controls: 0 for no effect and ±100 for the full control effect
Target sequence (P48426 whole entry, looked up): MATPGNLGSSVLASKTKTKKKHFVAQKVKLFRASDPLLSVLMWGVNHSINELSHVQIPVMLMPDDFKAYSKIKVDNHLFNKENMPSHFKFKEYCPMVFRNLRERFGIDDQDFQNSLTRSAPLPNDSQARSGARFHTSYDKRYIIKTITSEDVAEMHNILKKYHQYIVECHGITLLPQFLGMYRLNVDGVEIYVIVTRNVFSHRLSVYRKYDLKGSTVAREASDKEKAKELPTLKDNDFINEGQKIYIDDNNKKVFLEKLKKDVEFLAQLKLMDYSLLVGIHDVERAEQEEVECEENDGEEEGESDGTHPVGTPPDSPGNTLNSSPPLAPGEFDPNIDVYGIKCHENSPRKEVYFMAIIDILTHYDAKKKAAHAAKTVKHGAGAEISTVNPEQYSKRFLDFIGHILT
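ADP-Glo luminescence end-point after a 60 min room-temperature kinase reaction. PI5P4Kalpha and substrate in HEPES pH 7.4 buffer with EGTA, 0.1% CHAPS and 5% DMSO; ATP at 5 microM final.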
JMJD2A Tudor: qHTS Assay for Inhibitors of JMJD2A-Tudor Domain. Lysine-specific demethylase 4A (Homo sapiens), O75164. AlphaScreen JMJD2A-Tudor / H3K4me3 peptide binding. Potency, µM (series often up to 114 µM), for inactives: at the top dose activity change, negative = inhibition, most hits filed as inhibitors. 390,000 tested, 4.4% active; note: potency is the fitted concentration of half-maximal effect; % is set by controls: 0 for no effect and ±100 for the full control effect; nearly all actives have a fitted effect of over 50% in size
BAZ2B block: qHTS Assay for Inhibitors of BAZ2B; Bromodomain adjacent to zinc finger domain protein 2B (Homo sapiens), Q9UIF8; AlphaScreen BAZ2B-H3K14Ac peptide displacement; Potency, µM (top dose mostly 114 µM), without a hit: top-dose activity change, negative = inhibition, usual class: inhibitors; 360,000 tested, 4.4% active; AID 504333, 2011; note: potency is the fitted concentration of half-maximal effect; % is set by controls: 0 for no effect and ±100 for the full control effect; nearly all actives have a fitted effect of over 60% in size
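Inhibition is scored as reduced AlphaScreen emission. The BAZ2B/b-H3(5-23)K14Ac complex (50 nM each) in PBS pH 7.4, 0.01% Tween-20 meets compound (up to 110 uM) for 30 min at RT before bead addition.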
HP1b binding inh: HTS for Inhibitors of HP1-beta Chromodomain Interactions with Methylated Histone Tails | Chromobox protein homolog 1 (Homo sapiens), P83916 | AlphaScreen HP1-beta / biotin-H3K9me3 peptide binding | Potency, µM (titrated, usually from 114 µM), for the others: top-dose activity change, negative = inhibition, hits mostly inhibitors | 390,000 tested, 0.56% active | AID 540317, 2011; note: potency is the fitted concentration of half-maximal effect; nearly all actives have a fitted effect of over 70% in size
Target sequence (P83916 whole entry, looked up): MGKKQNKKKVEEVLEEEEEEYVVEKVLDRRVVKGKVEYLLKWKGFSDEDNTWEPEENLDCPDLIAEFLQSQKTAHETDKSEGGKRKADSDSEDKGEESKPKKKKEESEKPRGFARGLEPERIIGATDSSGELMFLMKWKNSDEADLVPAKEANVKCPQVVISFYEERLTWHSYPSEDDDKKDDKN
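Compound inhibition of the preformed complex between 50 nM HP1-beta and 50 nM biotinylated H3K9me3 peptide was read by AlphaScreen. Buffer was PBS pH 7.4 with 0.01% Tween-20. Incubations ran 30 min at room temperature, with 10 ug/mL donor/acceptor beads.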
Numbers without * were called inactive; u = inconclusive; x = no result shown; [ ] = remark or other dose. Most compounds without a hit are left out; they make up all but 11% or so of the library. Unless noted, calls come from the whole dose curve; as a rule, active = well fitted inhibition curve with a large enough effect; inconclusive = small, poorly fitted or top-dose-only effect; inactive = no such curve, though single readings can be large or run the other way.

SMILES	G9a block	L3MBTL1 inh	PI5P4K alpha inh	JMJD2A Tudor	BAZ2B block	HP1b binding inh
O=C(NCCN1CCOCC1)C1(C(F)(F)F)C/C(=C/CCO)CCCO1 (stereo unspecified)	x	x	x	-12%	x	29%
Cc1ccc(NC(=O)CSCC(=O)N(CCC(C)C)c2c(N)n(Cc3ccccc3)c(=O)[nH]c2=O)cc1	56µM*	3%	-8	-22%	-9%	16%
C/C(=N\NC(=O)c1c[nH]c2ccccc12)c1ccc2c(c1)OCO2	6%	0%	-2	-34%	-3%	8%
O=C(NCc1ccncc1)Nc1ccc2c(c1)OCO2	45µM*	-3%	3	-29%	11%	17%
COc1ccc(-c2n[nH]c(=S)o2)c(OC)c1	u	x	-86*	79µM*	-37%	52%
O=S1(=O)CCN(Cc2ccccc2C(F)(F)F)CC1	-6%	-5%[11.4 µM]	5	-19%	-19%	28%
CCOc1ccc(S(=O)(=O)Nc2ccc(C(=O)N/N=C/c3c(C)nn(-c4ccccc4)c3N3CCCC3)cc2)cc1	1%[59 µM]	-12%	-74*	-25%	-5%	u
COc1ccc2[nH]c3c(=O)n(CCCCC(=O)NCCN4CCCC4)c(=S)[nH]c3c2c1	u	x	x	5.6µM*	-31%	u
O=C(NC1CC1)c1cccc(NC(=O)c2cnn(-c3ccccc3)n2)c1	x	-2%	4	-18%	x	19%
Cc1ccc(Sc2ncccc2C(=O)NCC(c2ccc(F)cc2)N2CCOCC2)cc1C (stereo unspecified)	0.89µM*	-1%	-7	u	-9%	38%
COc1ccc(CN2CCNC(=O)C2CC(=O)O)c(OC)c1 (stereo unspecified)	14µM*	4%	3	-4%	11%	41%
Cc1ccc2cc(CN(Cc3ccc(F)cc3)Cc3nnnn3C3CCCC3)c(=O)[nH]c2c1	14µM*	0%	x	-31%	3%	14%
COc1ccc2nc(C)cc(SCC(=O)NNC(=O)COc3ccccc3)c2c1	4%[0.0925 µM]	-4%	0	-8%	3%	19%
CN(C)S(=O)(=O)Nc1cc(Cl)cc(Cl)c1	-12%[59 µM]	11%	-30	40µM*	-10%	-2%
O=C1NC(=S)N/C1=C/c1cc([N+](=O)[O-])ccc1N1CCOCC1	u	x	0	-33%	11%	-13%
Cc1ccc(C)c(NC(=O)CN2C(=O)CSc3nc(C)cc(C)c32)c1	1%[59 µM]	x	x	7%	-1%	48%
COc1ccc(C(=O)NC(=S)Nc2ccc(N3CCOCC3)cc2)cc1Cl	25µM*	x	1	25µM*	22µM*	u
CCCN1CCN(CCCNC(=O)Cn2nc(-c3ccccc3)ccc2=O)CC1	-13%[59 µM]	-2%	x	-7%	-8%	23%
CCC(=O)N1c2ccccc2CC1C(=O)NCCc1ccc(OC)c(OC)c1 (stereo unspecified)	20%[59 µM]	x	x	-2%	-10%	23%
COC(=O)c1ccccc1OCCOCCOc1cccc2cccnc12	5%[59 µM]	-18%	-9	-30%[57.1 µM]	-32%	u
CC1CCc2cc(F)ccc2N1C(=O)c1cccnc1 (stereo unspecified)	x	0%	5	-13%	3%	65%
O=C(CSc1n[nH]c(-c2ccncc2)n1)Nc1ccccn1	u	x	-5	56µM*	u	19%
CCN1CCN(C2=C(NS(=O)(=O)c3ccccc3)C(=O)c3ccccc3C2=O)CC1	0%[0.0925 µM]	x	-2	-33%	u	-13%[57 µM]
O=C(c1cnc2n(c1=O)CCS2)N1CCc2ccccc21	-4%[59 µM]	2%	7	-15%	-5%	30%
O=C(N/N=C/c1cc(Cl)cc([N+](=O)[O-])c1O)c1ccccc1NS(=O)(=O)c1cccs1	x	0%	-22	56µM*	-37%	u
SMILES	G9a block	L3MBTL1 inh	PI5P4K alpha inh	JMJD2A Tudor	BAZ2B block	HP1b binding inh
CC(NCc1ccc(S(N)(=O)=O)cc1)C(=O)N1CCc2ccccc21 (stereo unspecified)	4%	x	2	-14%	-18%	28%
O=C(O)CN1C(=O)SC(Nc2ccccc2)C1=O (stereo unspecified)	u	6%	x	-4%	-5%	12%
O=C(O)c1ccc(Cn2nnc3sc4c(c3c2=O)CCCC4)cc1	50µM*	u	-12	-16%	79µM*	6%
O=C(Cc1ccc(S(=O)(=O)N2CCOCC2)s1)Nc1ccc(S(=O)(=O)N2CCCCC2)cc1	45µM*	18%	-25	-23%	5%	-3%
COc1cc(NC(=O)C2=C(N3CCOCC3)/C(=C\c3ccc(N(C)C)cc3)CCC2)cc(OC)c1OC	u	-15%	13	28µM*	40µM*	u
COc1ccc(Nc2cc(C(=O)NCc3ccccn3)c3ccccc3n2)c(OC)c1	-34%	-22%	x	x	u	x
Cc1c(C)n(CC(O)CNc2ccccc2)c2ccccc12 (stereo unspecified)	13µM*	-17%	20	25µM*	25µM*	u
S=C(N/N=C/c1ccc(Br)cc1)N1CCCCC1	24%	u	0	u	7.9µM*	11%
CN1C(=O)C2(Oc3ccccc3C3CC(c4ccccc4)=NN32)c2ccccc21 (stereo unspecified)	u	-7%	1	u	-33%	17%
COc1cc2c(C(=O)N3CCN(c4ccc(C)cc4)C(C)C3)cn(CC(C)C)c(=O)c2cc1OC (stereo unspecified)	u	x	x	-33%	-32%	9%
C#CCOCCOCCOCCNc1nc(N2CCN(C(=O)CCCCCCCCCCNC(=O)[C@H]([C@@H](C)CC)n3cc(CCCCCN)nn3)CC2)nc(N2CCN(C(=O)CCCCCCCCCCNC(=O)[C@H](CO)n3cc(CCCCCN)nn3)CC2)n1	1%[2.33 µM]	-10%	-50*	u	u	-20%
NNC(=S)NC1CCCCCCCCCCC1	x	-8%	2	u	32µM*	32%
O=[N+]([O-])c1ccc(N2CCN(CCOCCO)CC2)c([N+](=O)[O-])c1	x	15%	0	7.9µM*	32µM*	u
Cc1ccc(CCC(=O)Nc2ccc(S(N)(=O)=O)cc2)o1	2.2µM*	x	-19	-10%	15%	13%
COc1ccc(-c2cc(-c3c(O)c(OC)c4occc4c3OC)[nH]n2)cc1OC	-6%[0.0925 µM]	-12%	x	56µM*	u	u
Cc1ccc(S(=O)(=O)c2cn(CC(=O)Nc3cccc(C)c3)c3cc4c(cc3c2=O)OCO4)cc1	2%[59 µM]	x	x	-8%	0%	40%
